Experimental data as given in ChEMBL document CHEMBL1961873, “Compounds: GSK PKIS; Assays: Nanosyn kinase panel” (2012).

What was measured:
[1] = biological target: Mast/stem cell growth factor receptor Kit (Homo sapiens) (UniProt P10721); details: at 1 µM
[2] = tested on: Mast/stem cell growth factor receptor Kit (Homo sapiens), P10721 [D816V]; details: at 0.1 µM
[3] = tested on: Mast/stem cell growth factor receptor Kit (Homo sapiens), P10721 [D816V]; details: at 1 µM
[4] = tested on: Mast/stem cell growth factor receptor Kit (Homo sapiens), P10721 [T670I]; details: at 0.1 µM
[5] = tested on: Mast/stem cell growth factor receptor Kit (Homo sapiens), P10721 [T670I]; details: at 1 µM
[6] = tested on: Mast/stem cell growth factor receptor Kit (Homo sapiens), P10721 [V560G]; details: at 0.1 µM
[7] = tested on: Mast/stem cell growth factor receptor Kit (Homo sapiens), P10721 [V560G]; details: at 1 µM
[8] = biological target: Tyrosine-protein kinase Lck (Homo sapiens) (UniProt P06239); details: at 0.1 µM
[9] = biological target: Tyrosine-protein kinase Lck (Homo sapiens) (UniProt P06239); details: at 1 µM
[10] = biological target: Leukocyte tyrosine kinase receptor (Homo sapiens) (UniProt P29376); details: at 0.1 µM
Leukocyte tyrosine kinase receptor (Homo sapiens), sequence (P29376 whole entry): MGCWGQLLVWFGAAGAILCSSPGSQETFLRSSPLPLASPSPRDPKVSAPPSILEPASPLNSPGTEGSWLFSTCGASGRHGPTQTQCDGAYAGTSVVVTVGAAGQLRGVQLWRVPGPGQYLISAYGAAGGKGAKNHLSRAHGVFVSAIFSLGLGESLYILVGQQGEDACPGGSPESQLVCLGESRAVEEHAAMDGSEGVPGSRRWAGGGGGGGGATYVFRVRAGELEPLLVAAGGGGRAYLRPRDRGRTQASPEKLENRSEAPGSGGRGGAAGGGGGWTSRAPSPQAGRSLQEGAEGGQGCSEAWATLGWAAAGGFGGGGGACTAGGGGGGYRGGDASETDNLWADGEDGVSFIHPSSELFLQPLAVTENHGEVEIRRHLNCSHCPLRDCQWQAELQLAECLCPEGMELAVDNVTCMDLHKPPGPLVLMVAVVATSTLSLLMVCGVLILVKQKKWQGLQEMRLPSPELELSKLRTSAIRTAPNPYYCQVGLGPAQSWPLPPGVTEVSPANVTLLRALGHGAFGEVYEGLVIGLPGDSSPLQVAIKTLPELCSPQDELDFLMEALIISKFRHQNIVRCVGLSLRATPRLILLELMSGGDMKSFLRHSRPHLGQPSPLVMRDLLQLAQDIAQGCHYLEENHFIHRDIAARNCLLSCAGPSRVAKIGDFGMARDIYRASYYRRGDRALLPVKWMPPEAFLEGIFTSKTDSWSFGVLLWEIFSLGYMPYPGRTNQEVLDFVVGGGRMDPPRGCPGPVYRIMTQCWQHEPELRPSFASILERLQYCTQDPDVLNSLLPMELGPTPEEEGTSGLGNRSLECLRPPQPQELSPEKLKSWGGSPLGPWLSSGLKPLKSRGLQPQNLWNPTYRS

Mast/stem cell growth factor receptor Kit (Homo sapiens), P10721 [D816V], sequence (P10721 whole entry D816V): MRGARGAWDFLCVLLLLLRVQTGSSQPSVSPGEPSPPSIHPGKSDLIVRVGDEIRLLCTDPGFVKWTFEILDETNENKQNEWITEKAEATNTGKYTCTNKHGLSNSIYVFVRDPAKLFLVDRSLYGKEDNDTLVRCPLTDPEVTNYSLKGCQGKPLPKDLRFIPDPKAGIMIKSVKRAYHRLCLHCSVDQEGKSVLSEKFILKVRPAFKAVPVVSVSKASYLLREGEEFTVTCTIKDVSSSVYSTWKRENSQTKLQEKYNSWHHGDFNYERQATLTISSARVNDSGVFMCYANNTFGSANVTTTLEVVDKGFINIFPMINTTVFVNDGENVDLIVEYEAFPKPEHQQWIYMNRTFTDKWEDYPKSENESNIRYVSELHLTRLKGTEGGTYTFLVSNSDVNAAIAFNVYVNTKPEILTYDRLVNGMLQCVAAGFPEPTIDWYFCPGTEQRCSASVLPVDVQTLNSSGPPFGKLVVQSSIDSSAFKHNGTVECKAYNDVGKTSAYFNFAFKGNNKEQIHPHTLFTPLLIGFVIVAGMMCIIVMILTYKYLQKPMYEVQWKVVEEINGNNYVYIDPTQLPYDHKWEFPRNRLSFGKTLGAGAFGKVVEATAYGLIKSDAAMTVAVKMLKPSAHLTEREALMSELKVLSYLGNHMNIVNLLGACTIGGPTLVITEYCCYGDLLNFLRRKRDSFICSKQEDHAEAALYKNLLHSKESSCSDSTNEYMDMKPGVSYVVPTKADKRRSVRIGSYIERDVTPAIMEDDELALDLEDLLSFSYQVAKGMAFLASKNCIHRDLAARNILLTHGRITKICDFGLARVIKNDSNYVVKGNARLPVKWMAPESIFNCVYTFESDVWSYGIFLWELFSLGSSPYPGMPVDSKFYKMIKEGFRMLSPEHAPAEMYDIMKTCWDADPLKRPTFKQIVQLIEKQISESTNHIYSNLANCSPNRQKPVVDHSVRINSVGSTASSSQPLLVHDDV
Mast/stem cell growth factor receptor Kit (Homo sapiens), P10721 [V560G], sequence (P10721 whole entry V560G): as the sequence (P10721 whole entry D816V) above, with V560G, V816D counted along it
Mast/stem cell growth factor receptor Kit (Homo sapiens), sequence (P10721 whole entry): as the sequence (P10721 whole entry D816V) above, with V816D counted along it
Tyrosine-protein kinase Lck (Homo sapiens), sequence (P06239 2-509 limits assumed): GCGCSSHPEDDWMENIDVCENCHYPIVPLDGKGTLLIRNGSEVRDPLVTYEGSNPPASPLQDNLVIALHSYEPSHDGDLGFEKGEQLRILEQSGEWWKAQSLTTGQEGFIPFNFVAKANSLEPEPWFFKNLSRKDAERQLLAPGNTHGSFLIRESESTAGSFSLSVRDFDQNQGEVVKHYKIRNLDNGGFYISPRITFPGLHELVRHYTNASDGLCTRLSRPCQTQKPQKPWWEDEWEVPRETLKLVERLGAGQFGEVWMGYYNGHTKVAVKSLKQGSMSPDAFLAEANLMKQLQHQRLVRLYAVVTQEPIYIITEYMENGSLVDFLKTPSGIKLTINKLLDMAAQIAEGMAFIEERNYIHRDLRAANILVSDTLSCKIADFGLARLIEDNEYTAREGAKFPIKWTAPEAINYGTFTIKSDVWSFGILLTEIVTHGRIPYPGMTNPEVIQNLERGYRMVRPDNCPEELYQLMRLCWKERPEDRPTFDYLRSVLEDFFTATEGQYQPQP
Mast/stem cell growth factor receptor Kit (Homo sapiens), P10721 [T670I], sequence (P10721 whole entry T670I): as the sequence (P10721 whole entry D816V) above, with T670I, V816D counted along it

`CCn1c(-c2nonc2N)nc2c(C#CCN)ncc(OCCCN)c21` gave an inhibition [1] of 3.33%, an inhibition [2] of -3.56% and an inhibition [3] of 3.48%. It also gave an inhibition [4] of -1.86%, an inhibition [5] of 2.2% and an inhibition [6] of 1.17%. The inhibition [7] was 2.93%, the inhibition [8] was 1.94% and the inhibition [9] was 0.46%. It also gave an inhibition [10] of -1.04%.
Molecule `Fc1ccc(-c2ncn(C3CCNCC3)c2-c2ccnc(Oc3ccccc3)n2)cc1` has an inhibition [1] of 1.46%, an inhibition [2] of 0.53% and an inhibition [3] of 4.38%. For the same molecule, the inhibition [4] was 0.68%, the inhibition [5] was 2.08% and the inhibition [6] was 3.13%. For the same molecule, the inhibition [7] was 1.77%, the inhibition [8] was -2.11% and the inhibition [9] was -2.53%. For the same molecule, the inhibition [10] was 0.54%.
`NS(=O)(=O)c1ccc(N/C=C2\C(=O)Nc3ccc4ncsc4c32)cc1` was tested, and the inhibition [1] was 90%, the inhibition [2] was 0.89% and the inhibition [3] was 14.5%. For the same molecule, the inhibition [4] was 12.1%, the inhibition [5] was 58.9% and the inhibition [6] was 0.83%. For the same molecule, the inhibition [7] was 20.2%, the inhibition [8] was 4.26% and the inhibition [9] was 13.2%. It also gave an inhibition [10] of 5.19%.
In the case of `CCn1c(-c2nonc2N)nc2c(C#CC(C)(C)O)ncc(OC[C@@H]3CCCN3)c21`, the inhibition [1] is reported as -2.57%, the inhibition [2] is reported as -1.62% and the inhibition [3] is reported as 4.32%. The inhibition [4] was -1.38%, the inhibition [5] was 1.32% and the inhibition [6] was 0.39%. For the same molecule, the inhibition [7] was -1.89%, the inhibition [8] was 1.21% and the inhibition [9] was 3.66%. The inhibition [10] was 0.71%.
Work on `COc1cc2c(cc1Nc1nc(Nc3ccsc3C(N)=O)c3cc[nH]c3n1)N(C(=O)CN(C)C)CCC2` yielded an inhibition [2] of 0.61%, an inhibition [3] of 2.53% and an inhibition [4] of -0.99%. The inhibition [5] was 3.92%, the inhibition [6] was 1.1% and the inhibition [7] was 8.54%. The inhibition [8] was 2.58%, the inhibition [9] was 6.92% and the inhibition [10] was 93.8%.
Work on `Nc1nonc1-c1nc2cnccc2n1C1CCCCC1` yielded an inhibition [1] of 20.6%, an inhibition [2] of -4.78% and an inhibition [3] of -1.9%. The inhibition [4] was -2.27%, the inhibition [5] was 13.3% and the inhibition [6] was 1.39%. For the same molecule, the inhibition [7] was 3.23%, the inhibition [8] was -0.24% and the inhibition [9] was 0.51%. The inhibition [10] was -0.53%.
`CCn1c(-c2nonc2N)nc2c(C#CC(C)(C)O)ncc(OCC3CCNCC3)c21` showed an inhibition [1] of 8.48%, an inhibition [2] of 3.82% and an inhibition [3] of 5.6%. For the same molecule, the inhibition [4] was 1.76%, the inhibition [5] was 4.21% and the inhibition [6] was 3.17%. The inhibition [7] was 3.26%, the inhibition [8] was -3.71% and the inhibition [9] was -1.12%. It also gave an inhibition [10] of 2.4%.
`COc1cccc(COc2cc(-n3cnc4ccccc43)sc2C(N)=O)c1` was tested, and the inhibition [1] was -3.97%, the inhibition [2] was -0.07% and the inhibition [3] was -0.97%. The inhibition [4] was -0.12%, the inhibition [5] was -0.76% and the inhibition [6] was -2.2%. For the same molecule, the inhibition [7] was -2.16%, the inhibition [8] was 0.12% and the inhibition [9] was -0.7%. The inhibition [10] was 0.36%.
`NS(=O)(=O)c1ccc(-c2ccc3c(NC(=O)C4CC4)n[nH]c3c2)cc1` was tested, and the inhibition [1] was 1.91%, the inhibition [2] was 3.57% and the inhibition [3] was 0.9%. It also gave an inhibition [4] of 4.28%, an inhibition [5] of 4.13% and an inhibition [6] of 2.1%. The inhibition [7] was -1.99%, the inhibition [8] was 2.8% and the inhibition [9] was 4.43%. It also gave an inhibition [10] of 1.17%.
In the case of `CCn1c(-c2nonc2N)nc2c(C#CC(C)(C)O)nc(O[C@@H](CN)c3ccccc3)cc21`, the inhibition [1] is reported as 2.69%, the inhibition [2] is reported as 0.72% and the inhibition [3] is reported as 34.2%. The inhibition [4] was -0.51%, the inhibition [5] was 10.4% and the inhibition [6] was 3.42%. For the same molecule, the inhibition [7] was 3.54%, the inhibition [8] was 0.41% and the inhibition [9] was 4.58%. The inhibition [10] was 35.4%.
`Cc1cc(-c2ccco2)cc(C)c1/C=C/c1cncc(-c2nn[nH]n2)c1` gave an inhibition [1] of 0.94%, an inhibition [2] of -2.81% and an inhibition [3] of -2.99%. The inhibition [4] was 1.44%, the inhibition [5] was 0.51% and the inhibition [6] was 1.15%. The inhibition [7] was 3.87%, the inhibition [8] was 1.77% and the inhibition [9] was 4.38%. The inhibition [10] was 1.51%.
Work on `COc1cccc(-n2ncc3c(N/N=C/c4ccncc4)ncnc32)c1` yielded an inhibition [1] of 57.2%, an inhibition [2] of 2.45% and an inhibition [3] of 12.7%. It also gave an inhibition [4] of 9.47%, an inhibition [5] of 46.9% and an inhibition [6] of 0.93%. For the same molecule, the inhibition [7] was 10.7%, the inhibition [8] was 41.1% and the inhibition [9] was 84%. The inhibition [10] was 4.93%.
`COc1cc(C=NNc2ncnc3c2cnn3Cc2ccccc2)ccc1O` gave an inhibition [1] of -1.55%, an inhibition [2] of -5.85% and an inhibition [3] of 0.6%. It also gave an inhibition [4] of -3.69%, an inhibition [5] of -2.85% and an inhibition [6] of 1.99%. The inhibition [7] was 3.94%, the inhibition [8] was 13.2% and the inhibition [9] was 14.2%. For the same molecule, the inhibition [10] was -2.98%.
`NC(=O)c1sc(-n2cnc3cc(C(F)(F)F)ccc32)cc1OCc1ccccc1Br` gave an inhibition [1] of 1.77%, an inhibition [2] of -1.89% and an inhibition [3] of -0.03%. It also gave an inhibition [4] of 0.92%, an inhibition [5] of 0.92% and an inhibition [6] of 0.44%. For the same molecule, the inhibition [7] was -1.3%, the inhibition [8] was 1.84% and the inhibition [9] was 4.62%. The inhibition [10] was 1.94%.
